Screens deposited in PubChem by National Center for Advancing Translational Sciences (NCATS).
Pol beta inh: inhibitors of human DNA polymerase beta | P06746 | hit rate 1.3% among 340,000 | Potency, µM (doses to about 114 µM), hits mostly inhibitors | Pol beta primer extension/strand displacement, fluorescence kinetic | AID 485314
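Pol beta (10 nM) and compounds were preincubated 15 min at room temperature, then 50 nM substrate (final) started primer extension/strand displacement. Reads were taken at 0 and 10 min; concentration-response data were fitted to a four-parameter Hill equation.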
Pol eta inh-1: inhibitors of human DNA polymerase eta; recombinant Pol eta, fluorescent DNA replication assay; Potency, µM (titrated, usually from 114 µM), most hits filed as inhibitors; AID 588591; hit rate 1.2% among 390,000
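Pol eta (10 nM) was preincubated with compounds for 15 min at room temperature, after which fluorescent replication substrate (50 nM final) was added to start the reaction. Fluorescence was read kinetically at 0 and 10 min.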
Pol iota inh: inhibitors of human DNA polymerase iota; Potency, µM (series often up to 115 µM), actives largely listed as inhibitors; Pol iota fluorescent replication assay, 10 min; Q9UNA4; hit rate 1% among 390,000
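Fluorescent replication assay read twice, at 0 min and 10 min after adding 50 nM (final) substrate. Enzyme (10 nM) and compounds were first incubated 15 min at room temperature; enzyme-free buffer wells were negative controls.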
Pol kappa inh-1: blocks human DNA polymerase kappa activity; Q9UBT6; purified Pol kappa, fluorescent DNA synthesis assay, 10 min; Potency, µM (highest dose often 107 µM), actives largely listed as inhibitors; hit rate 0.53% among 400,000
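Enzyme at 10 nM met test compounds for 15 min at room temperature. Substrate addition (50 nM final) began the reaction, which was monitored by fluorescence at 0 and 10 min.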
FEN1 inh: human FEN1 inhibition | P39748 | Recombinant FEN1 flap cleavage, fluorescence, 15 min | Potency, µM (highest dose often 114 µM), actives largely listed as inhibitors | hit rate 0.35% among 390,000 | AID 588795; further: nearly all actives have a fitted effect of over 65% in size
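Nuclease activity of 10 nM FEN1 was measured after 15 min of room-temperature exposure to titrated compounds, by adding 50 nM flap substrate and reading plates at 0 and 15 min.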
PGK inhibitor: blocks T. brucei phosphoglycerate kinase; P07378; Potency, µM (titrated, usually from 57.5 µM), actives largely listed as inhibitors; hit rate 0.043% among 380,000; AID 602233; PGK/GAPDH coupled, Kinase-Glo luminescence, 60 min; further: nearly all actives have a fitted effect of over 60% in size
Target sequence (P07378 whole entry, looked up): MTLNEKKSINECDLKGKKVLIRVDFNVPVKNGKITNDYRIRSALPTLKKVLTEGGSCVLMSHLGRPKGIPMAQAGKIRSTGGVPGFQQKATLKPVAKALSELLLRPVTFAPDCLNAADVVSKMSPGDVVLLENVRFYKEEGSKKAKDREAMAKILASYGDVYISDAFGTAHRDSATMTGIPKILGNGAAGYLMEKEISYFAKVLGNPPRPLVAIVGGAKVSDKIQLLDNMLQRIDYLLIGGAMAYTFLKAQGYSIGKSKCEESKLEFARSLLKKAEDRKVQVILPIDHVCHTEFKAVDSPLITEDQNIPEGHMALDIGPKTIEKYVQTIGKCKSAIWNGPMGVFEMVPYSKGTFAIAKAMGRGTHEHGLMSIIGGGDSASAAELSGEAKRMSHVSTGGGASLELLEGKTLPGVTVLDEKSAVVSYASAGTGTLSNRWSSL
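Luminescent ATP detection (Kinase-Glo Plus) follows a 60-minute room-temperature incubation, with wells lacking PGK as controls. Buffer: 100 mM TEA (pH 7.6), 5 mM MgCl2, 0.01% Tween-20. Coupling enzyme GAPDH (100 nM final) supplies unstable 1,3-BPG in-well.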
Pol kappa inh-2: Pol kappa (human) inhibition, cherry-pick confirmation. hit rate 76% among 920. shares compounds with Pol eta inh-1. purified Pol-kappa, fluorescent strand-displacement substrate. Potency, µM, most hits filed as inhibitors
Pol eta inh-2: Pol eta (human) inhibition, cherry-pick confirmation | shares compounds with Pol eta inh-1 | Pol eta primer extension, TAMRA/BHQ fluorescence, 10 min | Potency, µM, usual class: inhibitors | hit rate 64% among 2,600 | AID 720502
Numbers stand for hits; . = inactive; ? = inconclusive; / = not tested or not shown. Most compounds without a hit are left out; they make up all but 2.4% or so of the library. The call rests on the fitted dose curve; in most records, active means well fitted curve in the direction sought with a large enough effect; inconclusive means small, poorly fitted or top-dose-only effect, or another doubt; inactive means no such curve, though single readings can be large; an effect the other way counts as inactive or inconclusive.

SMILES	Pol beta inh	Pol eta inh-1	Pol iota inh	Pol kappa inh-1	FEN1 inh	PGK inhibitor	Pol eta inh-2	others
O=C1SC(SCc2ccccc2Cl)=N/C1=C\c1ccc(C(=O)O)cc1	?	50µM	?	.	?	.	?
O=C(NCC1CCCO1)c1sc(=S)n2c1[nH]c(=O)c1ccc(C(=O)N3CCCCC3)cc12 (stereo unspecified)	.	.	?	.	.	.	/
O=C(CCl)N1N=C(c2ccco2)CC1c1ccco1 (stereo unspecified)	25.1µM	10µM	3.16µM	22.4µM	?	.	60.1
CC(C)(C)n1ncc2c(=O)n(Cc3ccc(-c4ccccc4C#N)cc3)cnc21	/	/	.	.	.	/	/
CCCC(=O)OCc1cnc(C)c2oc(=O)c(C(=O)Nc3ccc(F)cc3C)cc12	.	.	.	.	.	.	/
COc1ccccc1NC(=O)CSc1nnc(NC(=O)Nc2ccc(C)cc2)s1	.	.	.	.	.	.	/
Cc1cccc(N=C2NC(=O)/C(=C/c3cccn3C)S2)c1C	.	.	?	.	.	.	/
O=S1(=O)NC(=NCC(c2ccco2)N2CCCCC2)c2ccccc21 (stereo unspecified)	.	.	.	.	.	.	/
NC(=O)c1ccsc1NC(=O)c1ccc([N+](=O)[O-])o1	/	45µM	50µM	79µM	?	.	?
O=c1[nH]c(/C=C/c2ccc(Cl)cc2Cl)c([N+](=O)[O-])c(=O)[nH]1	32µM	20µM	50µM	.	.	.	76
N#Cc1c(-n2ncnc2-c2ccccc2Cl)sc2c1CCCCC2	.	.	.	.	.	.	/
O=C1CSC(=S)N1N=Cc1ccc(Cl)s1	/	?	14µM	?	.	.	54	Pol kappa inh-2=17
CCN(CC(=O)Nc1ccccc1C(F)(F)F)C(=O)CCc1nc2sc3c(c2c(=O)[nH]1)CCCC3	/	15.8µM	28.2µM	?	.	.	?
O=C(NC1CCCCC1)c1sc(=S)n2c1[nH]c(=O)c1ccccc12	17.8µM	25.1µM	.	.	?	.	/	Pol kappa inh-2=?
O=C(NCc1ccco1)c1c[nH]c2ccc(S(=O)(=O)Nc3ccc(F)cc3F)cc2c1=O	?	50µM	?	.	.	.	/	Pol kappa inh-2=?
COc1ccc(/C=C/c2ccc3ccccc3[n+]2C)c(OC)c1OC	/	/	?	.	.	/	/
COc1cc2ccccc2cc1C(=O)NC(=S)Nc1cccc(C(=O)O)c1	28µM	45µM	?	.	?	.	?
Cc1ccc(-n2nnc(-c3nsc(NC(=O)c4ccccc4)n3)c2C)cc1	.	?	?	.	.	.	/
COc1ccc(-c2nc3ccccc3nc2-c2ccc(OC)cc2)cc1	.	.	.	.	.	.	/
C/C(=N\NC(=O)c1cc(O)ccc1O)c1cccc(NC(=O)c2cccc(Cl)c2)c1	?	?	?	79.4µM	?	.	?
CC(=O)Oc1cccc(/C=c2\sc3nc(-c4ccco4)nn3c2=O)c1	22.4µM	12.6µM	?	?	.	.	47.8
CC(=O)c1cccc(NC(=O)CN2C(=O)C(=O)N(Cc3ccco3)C2=O)c1	/	14.1µM	50.1µM	?	.	.	?
O=C(/C=C/c1ccco1)Nc1cccnc1	.	.	.	.	.	.	/
COc1ccccc1/C=C/C(=O)c1cc(Br)ccc1OC(=O)c1ccco1	/	.	.	.	.	.	/
Cc1ccc(N=C2NC(=O)/C(=C/C=C/c3ccco3)S2)cc1	22µM	10µM	3.2µM	20µM	50µM	.	67
SMILES	Pol beta inh	Pol eta inh-1	Pol iota inh	Pol kappa inh-1	FEN1 inh	PGK inhibitor	Pol eta inh-2	others
Cc1cccc(/C=C/C(=O)c2cc(Br)ccc(=O)c2O)c1	?	31.6µM	0.891µM	?	?	.	?
CC(=O)c1sc(NC(=O)c2c(-c3ccccc3)c(-c3ccccc3)nn(C)c2=O)nc1C	.	.	.	.	.	.	/
COc1cc2ccccc2cc1C(=O)NC(=S)Nc1ccc(C(=O)O)cc1	.	50µM	.	.	?	.	?
COc1ccc(S(=O)(=O)NCc2ccc3c(c2)CCN3C(=O)c2ccc(C)cc2)cc1Cl	.	.	.	.	.	.	/
Nc1ccc2c(c1)C=C/C2=C\c1ccccc1	/	/	.	.	?	/	/
COc1cccc(C(=O)OCC(=O)NC23CC4CC(CC(C4)C2)C3)c1	/	.	.	.	.	.	/
O=C(O)c1ccc(S(=O)(=O)N[C@H](Cc2ccc(O)cc2)C(=O)O)cc1	/	/	/	/	/	/	33.8
CC1=NOC(=O)/C1=C\c1ccc(-c2cccc(Cl)c2)o1	?	20µM	?	.	50µM	.	?
CC1(C(=O)NNC(=O)c2ccc(=O)oc2)CC1Br (stereo unspecified)	?	20µM	?	?	.	.	34
Fc1ccc(Nc2nc3nonc3nc2Nc2cccc(C(F)(F)F)c2)cc1	.	.	.	.	?	.	/
O=C(O)c1cc(N/N=C/c2ccc(N3CCOCC3)cc2)ccc1Cl	?	50.1µM	?	?	.	.	84.9
O=Cc1ccnc2ccccc12	/	/	.	.	.	/	/
COc1cccc(-c2coc3c(C)c4oc(=O)c(CCC(=O)O)c(C)c4cc23)c1	?	50µM	?	.	?	.	48
CC1=NN(c2ccccc2)C(=O)C1=Cc1ccccc1	/	.	/	/	/	.	/
c1ccc2c(-c3cncc4ccccc34)cncc2c1	/	.	.	.	.	.	/
CCOC(=O)C1=C(CN2CCN(c3ccccc3F)CC2)NC(=O)NC1c1ccc(OC)cc1 (stereo unspecified)	.	.	.	.	.	.	/
O=C(Nc1ccc(S(=O)(=O)Nc2ncccn2)cc1)c1ccc2ncsc2c1	?	39.8µM	?	.	?	.	75.7
COc1ccc(C2NC(c3ccc4c(c3)OCO4)=CC(c3ccccc3O)N2)cc1OC (stereo unspecified)	/	/	.	.	.	/	/
CS(=O)(=O)N(Cc1ccccc1)c1ccc(C(=O)Nc2ccc(Cl)cc2)cc1	.	.	.	.	.	.	/
Cc1nc(SCC(=O)O)c(C#N)c2c1CCCC2	8.91µM	7.94µM	25.1µM	?	.	.	23.9
CCCCC#Cc1nc(NC)c2ncn([C@@H]3O[C@H](CO)[C@@H](O)[C@H]3O)c2n1	/	/	/	.	/	/	/
COc1cccc(OC)c1OC(=O)C1CC(=O)N(c2ccc3c(c2)OCCO3)C1 (stereo unspecified)	/	28.2µM	25.1µM	?	.	.	?
